Reference: PubChem BioAssay AID1159580 (chemical genetic matrix, 2015)
Screen size: about 5,500 compounds; about 2,000 (36%) were called active. Another 18% or so got no clear call; they are omitted. No stated cut-off is given here; in the data, active means normalized growth mostly below about 0.91 (no sharp cut-off); inconclusive means no clear call, values can overlap the other calls; inactive means mostly above about 0.92. Some of the results follow.

Assay: chemical genetic growth profiling, strain panel (AID 1159580);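 further: tested at 20 µM; growth read once vehicle control cultures reached saturation at 30 °C; 1 = growth at the plate median or of vehicle wells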
Details: S. cerevisiae deletion strains, growth OD

Measured: normalized growth

Nc1ncnc2c1ncn2C1OC2COP(O)(=S)O[C@@H]2[C@@H]1O (some centres undefined)
inactive: locus YAL013W, strain DEP1, stronger effect = lower value 1.01 | locus YAL040C, strain CLN3, stronger effect = lower value 1.01 | locus YDR150W, strain NUM1, stronger effect = lower value 1.02 | locus YDR363W, strain ESC2, stronger effect = lower value 0.99 | locus YER002W, strain NOP16, stronger effect = lower value 0.989 | locus YGR078C, strain PAC10, stronger effect = lower value 1 | locus YJR075W, strain HOC1, stronger effect = lower value 0.997 | locus YNL128W, strain TEP1, stronger effect = lower value 1.01 | locus YNL153C, strain GIM3, stronger effect = lower value 1.03 | locus YNL175C, strain NOP13, stronger effect = lower value 1.03 | locus YNL197C, strain WHI3, stronger effect = lower value 1.02 | locus YNL224C, strain SQS1, stronger effect = lower value 1.02 | locus YOR083W, strain WHI5 (second series), stronger effect = lower value 0.997 | locus YPL241C, strain CIN2, stronger effect = lower value 1.01
